Drawing on ChEMBL document CHEMBL5724796, “Tm Shift (DSF) assay results for EUbOPEN Chemogenomics Library” (2024), this text covers ΔTm for 15 compounds.

SMILES strings stand for the structures. Residues, ends and D or L forms follow the SMILES beside them.

What all share (settings): Compound concentration 20.0 uM
The target in experiment [1] is Tyrosine-protein kinase ABL1 (Homo sapiens) (UniProt P00519).
Experiment [2] has as its target Bromodomain-containing protein 4 (Homo sapiens) (UniProt O60885).
Experiment [3] has as its target Cyclin-dependent kinase 2 (Homo sapiens) (UniProt P24941).
For experiment [4], the target named is Casein kinase I isoform delta (Homo sapiens) (UniProt P48730).
Casein kinase I isoform delta (Homo sapiens), sequence (P48730 whole entry, looked up, canonical isoform): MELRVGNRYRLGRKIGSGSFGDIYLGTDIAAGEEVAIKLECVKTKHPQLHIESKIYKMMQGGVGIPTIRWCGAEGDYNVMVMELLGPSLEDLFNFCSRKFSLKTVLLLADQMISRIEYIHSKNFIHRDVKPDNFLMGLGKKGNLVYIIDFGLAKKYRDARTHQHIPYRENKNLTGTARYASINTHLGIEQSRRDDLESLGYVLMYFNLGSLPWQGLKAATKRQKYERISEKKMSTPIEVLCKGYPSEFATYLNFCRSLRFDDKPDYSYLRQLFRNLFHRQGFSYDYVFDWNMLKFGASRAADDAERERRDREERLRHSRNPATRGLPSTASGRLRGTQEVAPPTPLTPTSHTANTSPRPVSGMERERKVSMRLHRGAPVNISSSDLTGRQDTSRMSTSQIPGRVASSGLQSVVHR
Experiment [5] addresses Glycogen synthase kinase-3 beta (Homo sapiens) (UniProt P49841).
In experiment [6] the target is Mitogen-activated protein kinase 1 (Homo sapiens) (UniProt P28482).
Mitogen-activated protein kinase 1 (Homo sapiens), sequence (P28482 whole entry): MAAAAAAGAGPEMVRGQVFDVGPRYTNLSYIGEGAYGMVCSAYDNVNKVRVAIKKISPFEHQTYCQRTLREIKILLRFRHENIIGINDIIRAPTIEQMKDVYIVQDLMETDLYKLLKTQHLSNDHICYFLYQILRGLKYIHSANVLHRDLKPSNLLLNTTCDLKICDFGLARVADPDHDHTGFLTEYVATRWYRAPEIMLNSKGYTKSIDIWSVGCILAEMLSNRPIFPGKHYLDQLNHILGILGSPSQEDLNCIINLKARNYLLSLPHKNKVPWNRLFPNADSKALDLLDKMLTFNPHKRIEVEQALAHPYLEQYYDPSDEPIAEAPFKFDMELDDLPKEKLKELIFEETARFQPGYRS
Experiment [7] concerns the target T1, Aurora kinase A (Homo sapiens) (UniProt O14965).
T1 sequence (whole entry): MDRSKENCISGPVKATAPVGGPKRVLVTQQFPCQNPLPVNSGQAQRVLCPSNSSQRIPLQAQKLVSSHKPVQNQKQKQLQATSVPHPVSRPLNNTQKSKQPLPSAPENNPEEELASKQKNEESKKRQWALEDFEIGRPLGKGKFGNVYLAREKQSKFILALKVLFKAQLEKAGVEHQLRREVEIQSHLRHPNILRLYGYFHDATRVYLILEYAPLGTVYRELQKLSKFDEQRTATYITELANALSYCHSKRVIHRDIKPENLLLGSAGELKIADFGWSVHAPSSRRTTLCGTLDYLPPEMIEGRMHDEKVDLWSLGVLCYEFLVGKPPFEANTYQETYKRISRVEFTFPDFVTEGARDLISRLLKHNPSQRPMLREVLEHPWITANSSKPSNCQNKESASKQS

In experiment [8] the target is T2, Transcription intermediary factor 1-alpha (Homo sapiens) (UniProt O15164).
T2 sequence (whole entry): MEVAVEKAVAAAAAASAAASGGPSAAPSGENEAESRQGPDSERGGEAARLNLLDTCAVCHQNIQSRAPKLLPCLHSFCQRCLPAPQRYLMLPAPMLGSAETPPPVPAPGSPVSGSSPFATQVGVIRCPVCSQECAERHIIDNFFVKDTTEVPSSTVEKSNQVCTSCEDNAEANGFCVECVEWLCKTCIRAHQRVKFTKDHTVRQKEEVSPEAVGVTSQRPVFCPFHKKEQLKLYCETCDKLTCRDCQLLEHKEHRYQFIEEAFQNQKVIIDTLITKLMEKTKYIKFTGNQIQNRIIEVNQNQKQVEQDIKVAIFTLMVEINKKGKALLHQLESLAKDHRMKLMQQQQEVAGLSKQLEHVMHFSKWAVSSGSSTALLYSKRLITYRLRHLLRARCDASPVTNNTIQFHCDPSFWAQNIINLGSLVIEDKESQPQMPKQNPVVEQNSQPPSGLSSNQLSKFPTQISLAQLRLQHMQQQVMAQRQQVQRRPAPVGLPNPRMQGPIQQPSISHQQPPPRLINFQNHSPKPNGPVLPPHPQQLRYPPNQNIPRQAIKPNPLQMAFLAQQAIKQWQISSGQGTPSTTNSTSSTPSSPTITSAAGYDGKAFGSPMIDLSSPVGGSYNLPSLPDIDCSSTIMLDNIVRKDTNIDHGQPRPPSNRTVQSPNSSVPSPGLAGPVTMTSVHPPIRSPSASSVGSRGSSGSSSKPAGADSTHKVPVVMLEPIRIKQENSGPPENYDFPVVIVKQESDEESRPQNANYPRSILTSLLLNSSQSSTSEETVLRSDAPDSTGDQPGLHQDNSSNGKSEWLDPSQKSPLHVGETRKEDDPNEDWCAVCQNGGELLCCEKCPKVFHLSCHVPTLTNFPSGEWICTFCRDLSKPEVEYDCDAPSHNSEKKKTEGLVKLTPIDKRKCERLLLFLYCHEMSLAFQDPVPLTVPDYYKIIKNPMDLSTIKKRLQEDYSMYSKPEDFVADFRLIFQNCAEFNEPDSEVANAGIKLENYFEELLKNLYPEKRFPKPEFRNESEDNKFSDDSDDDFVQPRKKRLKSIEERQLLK

Glycogen synthase kinase-3 beta (Homo sapiens), sequence (P49841 whole entry, looked up): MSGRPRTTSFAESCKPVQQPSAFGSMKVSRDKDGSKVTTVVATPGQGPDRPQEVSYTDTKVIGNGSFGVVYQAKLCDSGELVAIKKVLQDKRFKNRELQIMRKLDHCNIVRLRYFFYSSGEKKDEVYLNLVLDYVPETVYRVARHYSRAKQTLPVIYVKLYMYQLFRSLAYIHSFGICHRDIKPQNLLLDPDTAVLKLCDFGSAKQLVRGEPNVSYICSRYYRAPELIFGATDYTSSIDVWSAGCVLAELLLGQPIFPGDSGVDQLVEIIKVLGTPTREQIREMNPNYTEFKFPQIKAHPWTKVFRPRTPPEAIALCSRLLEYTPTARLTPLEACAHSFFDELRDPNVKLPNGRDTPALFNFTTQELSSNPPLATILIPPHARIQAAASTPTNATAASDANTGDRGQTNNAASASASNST
Tyrosine-protein kinase ABL1 (Homo sapiens), sequence (P00519 whole entry): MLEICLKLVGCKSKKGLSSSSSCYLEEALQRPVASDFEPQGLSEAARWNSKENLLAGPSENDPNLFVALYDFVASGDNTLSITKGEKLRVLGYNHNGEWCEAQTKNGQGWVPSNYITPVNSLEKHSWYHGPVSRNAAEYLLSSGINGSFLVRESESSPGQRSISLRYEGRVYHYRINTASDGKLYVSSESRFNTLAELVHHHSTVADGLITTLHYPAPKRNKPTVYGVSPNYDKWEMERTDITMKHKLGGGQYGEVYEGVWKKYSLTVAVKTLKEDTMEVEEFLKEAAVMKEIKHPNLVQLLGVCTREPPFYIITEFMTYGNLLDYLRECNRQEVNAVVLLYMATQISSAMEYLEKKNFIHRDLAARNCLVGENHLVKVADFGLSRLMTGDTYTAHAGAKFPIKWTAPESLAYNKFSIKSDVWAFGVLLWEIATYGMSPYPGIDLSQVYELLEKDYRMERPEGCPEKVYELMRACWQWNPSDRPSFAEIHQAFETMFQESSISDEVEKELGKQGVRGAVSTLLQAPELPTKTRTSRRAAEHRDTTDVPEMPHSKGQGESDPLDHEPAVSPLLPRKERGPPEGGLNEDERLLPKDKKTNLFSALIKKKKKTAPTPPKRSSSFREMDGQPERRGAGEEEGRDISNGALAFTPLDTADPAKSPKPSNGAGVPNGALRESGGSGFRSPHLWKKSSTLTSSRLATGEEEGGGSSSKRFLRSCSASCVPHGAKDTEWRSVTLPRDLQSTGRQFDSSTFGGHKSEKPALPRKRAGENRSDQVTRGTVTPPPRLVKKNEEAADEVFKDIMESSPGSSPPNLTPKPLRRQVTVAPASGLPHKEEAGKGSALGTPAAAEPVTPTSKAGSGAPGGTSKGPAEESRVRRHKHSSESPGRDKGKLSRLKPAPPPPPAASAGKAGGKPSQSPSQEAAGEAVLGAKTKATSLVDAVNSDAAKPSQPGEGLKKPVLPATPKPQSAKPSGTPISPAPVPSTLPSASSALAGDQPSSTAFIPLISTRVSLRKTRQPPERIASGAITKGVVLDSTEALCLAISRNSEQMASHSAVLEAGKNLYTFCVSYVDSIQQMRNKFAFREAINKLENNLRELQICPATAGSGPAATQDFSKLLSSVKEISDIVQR

Turning to `Cc1n[nH]c(C)c1Cc1sc2c(c1C(=O)N1C[C@H](O)CO1)c(=O)n(C)c(=O)n2CC(C)C`, the ΔTm (in general, the shift of the melting midpoint relative to a reference) was 0.44 °C in experiment [1]; -2.67 °C in experiment [2]; 0.95 °C in experiment [3]; -0.14 °C in experiment [4]; -0.85 °C in experiment [5]; 0.11 °C in experiment [6]. Also, the ΔTm is -1.57 °C in experiment [7] and 0.69 °C in experiment [8].
`CC(C)c1cnc(CSc2cnc(NC(=O)C3CCNCC3)s2)o1`: the ΔTm in experiment [1] is 0.26 °C; in experiment [2], -1.43 °C; in experiment [3] it was 6.28 °C; in experiment [4], 1.43 °C; in experiment [5], 7.03 °C; in experiment [6] it was -0.12 °C. Besides, the ΔTm was 3.08 °C in experiment [7] and -0.84 °C in experiment [8].
Take `CC(C)Oc1ccc(C=O)cc1`: the shift in melting temperature (ΔTm) is 0.27 °C in experiment [1]; -1.93 °C in experiment [2]; -0.05 °C in experiment [3]; 0.18 °C in experiment [4]; -0.88 °C in experiment [5]; 0.02 °C in experiment [6]. Also, the thermal shift (ΔTm) in experiment [7] was -1.79 °C; in experiment [8], -0.93 °C.
On to `NS(=O)(=O)OC[C@H]1C[C@@H](Nc2ncncc2C(=O)c2ccn(Cc3cccc(Br)c3)n2)C[C@@H]1O`, for which the thermal shift (ΔTm) is 0.71 °C in experiment [1]; -2.22 °C in experiment [2]; 0.03 °C in experiment [3]; 0.64 °C in experiment [4]; 1.22 °C in experiment [5]; 0.37 °C in experiment [6]. Moreover, the ΔTm in experiment [7] was -1.76 °C; in experiment [8], -1.07 °C.
Take `COC[C@@H]1CCCN1S(=O)(=O)c1ccc2c(c1)C(=O)C(=O)N2`: the ΔTm is 0.35 °C in experiment [1]; -1.47 °C in experiment [2]; -0.41 °C in experiment [3]; 0.01 °C in experiment [4]; -0.2 °C in experiment [5]; -0.37 °C in experiment [6]. In addition, the thermal shift (ΔTm) in experiment [7] was -0.97 °C; in experiment [8], -0.89 °C.
As to `COc1nc(Nc2cc(S(C)(=O)=O)ccc2N[C@@H](c2cccc3c2OC(F)(F)O3)c2ncccc2Cl)nc(N2CCNCC2)n1`, the ΔTm in experiment [1] is -0.96 °C; in experiment [2] it was -4.95 °C; in experiment [3] it was -3.51 °C; in experiment [4], -0.34 °C; in experiment [5], 0 °C; in experiment [6], 0 °C. The ΔTm is -5.82 °C in experiment [7] and 0.37 °C in experiment [8].
For `CSCC[C@H](NC(=O)[C@H](CC(=O)O)NC(C)=O)C(=O)N[C@@H](CCC(N)=O)C(=O)N[C@H](C=O)CC(=O)O` (Ac-DMQD-aldehyde), the ΔTm is 0.11 °C in experiment [1]; -1.14 °C in experiment [2]; -0.29 °C in experiment [3]; 0.02 °C in experiment [4]; -0.48 °C in experiment [5]; -0.4 °C in experiment [6]. Besides, the ΔTm in experiment [7] was -1.16 °C; in experiment [8], -0.9 °C.
With `CC1(NC(=O)COc2cccc(-c3nc4c(c(Nc5ccc(-c6cn[nH]c6)cc5)n3)CN(C3CCC3)CC4)c2)CC1`, the thermal shift (ΔTm) is 0.81 °C in experiment [1]; -2.72 °C in experiment [2]; 0.02 °C in experiment [3]; -0.75 °C in experiment [4]; -0.18 °C in experiment [5]; 0.14 °C in experiment [6]. Further, the thermal shift (ΔTm) in experiment [7] is 0.11 °C; in experiment [8] it was -0.35 °C.
Regarding `C[C@H](NC(=O)c1cn(C2(C#N)CC2)cn1)C(=O)Nc1nc(-c2cccc(-c3ccn(C)n3)c2)cs1`, the ΔTm in experiment [1] is 0.58 °C; in experiment [2], -1.99 °C; in experiment [3] it was 0.19 °C; in experiment [4] it was 0.61 °C; in experiment [5] it was -0.01 °C; in experiment [6], -0.23 °C. The ΔTm in experiment [7] was 1.33 °C; in experiment [8] it was -0.79 °C.
On to `COCCOCCn1nc2c(c1C)-c1c(Cl)ccc3c1c(C)c(C(=O)O)n3CCCOc1cc(cc3c(F)c(Cl)ccc13)CCc1cc(nn1C)CSC2`, for which the ΔTm is -1.69 °C in experiment [1]; -3.74 °C in experiment [2]; -3.85 °C in experiment [3]; -0.76 °C in experiment [4]; 0 °C in experiment [5]; -1.31 °C in experiment [6]. Also, the shift in melting temperature (ΔTm) was 0.82 °C in experiment [7] and -3.03 °C in experiment [8].
Regarding `CC[C@H](C)[C@H](NC(=O)[C@H](CCC(=O)O)NC(=O)[C@@H](NC(C)=O)C(C)C)C(=O)N[C@H](C=O)CC(=O)O` (Ac-VEID-aldehyde), the ΔTm in experiment [1] was -0.05 °C; in experiment [2], -2.59 °C; in experiment [3], -0.23 °C; in experiment [4], -0.08 °C; in experiment [5], -0.35 °C; in experiment [6], -0.47 °C. In addition, the results for the ΔTm in experiment [7] and in experiment [8] were -1.47 °C and -0.43 °C, respectively.
In the case of `CS(=O)(=O)c1ccc(Oc2cc(F)cc(C#N)c2)c2c1[C@H](O)C(F)(F)C2`, the thermal shift (ΔTm) in experiment [1] is 0.43 °C; in experiment [2], -2.67 °C; in experiment [3] it was 0.56 °C; in experiment [4] it was -0.1 °C; in experiment [5] it was 0.06 °C; in experiment [6], 0.15 °C. Also, the shift in melting temperature (ΔTm) in experiment [7] is -1.44 °C; in experiment [8], 0.31 °C.
For the compound `Cc1ccc(NC2=CC(=O)c3sc(C)nc3C2=O)cc1`, the ΔTm in experiment [1] is 0.31 °C; in experiment [2], -1.66 °C; in experiment [3], 0.97 °C; in experiment [4], -0.17 °C; in experiment [5] it was -0.8 °C; in experiment [6] it was 0.04 °C. In addition, the results for the ΔTm in experiment [7] and in experiment [8] were -0.65 °C and -1.44 °C, respectively.
As for `CN(CCOc1ccc(-c2ccc3c(c2)OCO3)cc1C(C)(C)C)CC(=O)O`, the ΔTm in experiment [1] is 0.97 °C; in experiment [2], -3.79 °C; in experiment [3] it was -0.18 °C; in experiment [4], -0.21 °C; in experiment [5], -0.2 °C; in experiment [6] it was 0.46 °C. For the same compound, the shift in melting temperature (ΔTm) was -0.74 °C in experiment [7] and -0.19 °C in experiment [8].
With `CCN(c1cc(-c2ccc(CN3CCOCC3)cc2)cc(C(=O)NCc2c(C)cc(C)[nH]c2=O)c1C)C1CCOCC1`, the shift in melting temperature (ΔTm) in experiment [1] is 0.22 °C; in experiment [2], -1.59 °C; in experiment [3] it was -0.42 °C; in experiment [4], 0.03 °C; in experiment [5], 0 °C; in experiment [6], -4.86 °C. The figures for the ΔTm in experiment [7] and in experiment [8] were -1.94 °C and -2.54 °C, respectively.
